Data published in PubChem BioAssay (EPA / NIEHS).
Results filed as inconclusive are left out. Active and inactive are the calls of the source. How the source made its calls: active means hit-call score of the fitted dose curve at least 0.9, where 1 is the maximum; inconclusive means response in the unintended direction; inactive means score below 0.9.

Biological target: human Vitamin D Receptor (VDR), VDR (gene 7421) (UniProt P11473)
Test: ATG_VDR_TRANS: Attagene TRANS-FACTORIAL HepG2 Assay for human Vitamin D Receptor (VDR) (AID 2283022)
Procedure: ATG_TRANS is a cell-based, multiplexed-readout assay that uses HepG2, a human liver cell line, with measurements taken at 24 hours after chemical dosing in a 24-well plate.ATG_VDR_TRANS is one of 30 assay component(s) measured or calculated from the ATG_TRANS assay. It is designed to make measurements of mRNA induction, a form of inducible reporter, as detected with fluorescence intensity signals by Reverse transcription polymerase chain reaction (RT-PCR) and Capillary electrophoresis technology.Data from the assay component ATG_VDR_TRANS was analyzed into 1 assay endpoint. This assay endpoint, ATG_VDR_TRANS, was analyzed in the positive analysis fitting direction relative to DMSO as the negative control and baseline of activity. Using a type of inducible reporter, measures of mRNA for gain-of-signal activity can be used to understand the reporter gene at the transcription factor-level as they relate to the gene VDR. Furthermore, this assay endpoint can be referred to as a primary readout, because this assay has produced multiple assay endpoints where this one serves a reporter gene function. To generalize the intended target to other relatable targets, this assay endpoint is annotated to the nuclear receptor intended target family, where the subfamily is non-steroidal.
Human liver HepG2 cells are transiently transfected with multiple reporter transcription units (MRTUs) in 6-well plates using FuGene 6 reagent (Roche; 3 ml FuGene/1 mg DNA). The MRTU constructs are regulated by a cis-regulating element (promoter). […] A major difference between the CIS and TRANS system is that in CIS activities of endogenous TFs are measured, whereas the TRANS assay evaluates changes in activities of exogenous, chimeric NR-Gal4 proteins. […] At the end of 24 hour incubation, total RNA was isolated using TriZol reagent (Invitrogen). The isolated RNA is then reverse-transcribed using oligo(dT) primer and Mo-MLV reverse transcriptase (Invitrogen) with DNAse I (Ambion) treatment for 30 min. The one-tenth of the produced cDNA was amplified by PCR using Taq DNA polymerase (Invitrogen) and two reporter sequence-specific primers. The PCR products were fluorescently labeled by primer extension with 6-arboxyfluorescein (6-FAM) 5'-labeled reporter sequence-specific primer (2 min at 95 C, 20 s at 68 C and 10 min at 72 C) and these products were digested with 5U of HpaI (New England Biolabs) for 2h at 37 C. The fragments were purified using Qiaquick PCR columns (Qiagen), analyzed on an ABI 3130xL genetic analyzer (Applied Biosystems) with peak positions identified by using a set of X-rhodamine (ROX)-labeled MapMarker1000 molecular weight standards (BioVentures). The raw capillary electrophoresis data was processed using Attagraph software (Attagene).

human Vitamin D Receptor (VDR), VDR (gene 7421), sequence (P11473 whole entry, looked up): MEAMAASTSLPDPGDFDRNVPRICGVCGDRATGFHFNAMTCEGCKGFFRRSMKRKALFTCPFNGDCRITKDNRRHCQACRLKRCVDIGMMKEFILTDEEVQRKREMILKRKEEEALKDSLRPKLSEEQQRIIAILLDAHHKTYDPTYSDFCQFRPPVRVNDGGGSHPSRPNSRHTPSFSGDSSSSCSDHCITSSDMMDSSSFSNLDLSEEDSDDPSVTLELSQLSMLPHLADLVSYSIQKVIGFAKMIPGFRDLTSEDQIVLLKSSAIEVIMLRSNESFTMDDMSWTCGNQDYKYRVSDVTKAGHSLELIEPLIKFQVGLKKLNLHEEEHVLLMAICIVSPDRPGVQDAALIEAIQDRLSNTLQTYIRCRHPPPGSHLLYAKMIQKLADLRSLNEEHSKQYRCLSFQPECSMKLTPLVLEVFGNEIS

Structure (SMILES)	outcome	AC50
CCCC(=O)C(CC)Sc1ccoc1C (stereo not given)	inactive	–
CCCCC1CCC(O)CC1 (stereo not given)	inactive	–
N#Cc1ccc(CC(=O)c2cccc(C(F)(F)F)c2)cc1	inactive	–
CCC(C)c1cc([N+](=O)[O-])cc([N+](=O)[O-])c1OC(=O)OC(C)C (stereo not given)	inactive	–
CN(c1nccc(=O)[nH]1)C1CCN(c2nc3ccccc3n2Cc2ccc(F)cc2)CC1	inactive	–
Nc1ccc2cc(S(=O)(=O)O)cc(O)c2c1N=Nc1ccccc1C(F)(F)F	inactive	–
C=C1CC[C@H](O)C/C1=C/C=C1\CCC[C@]2(C)[C@@H]([C@H](C)/C=C/[C@H](C)C(C)C)CC[C@@H]12	–	3.98 µM (active)
NCCNc1cccc2ccccc12	inactive	–
CCCCCCCCCCCC(=O)OC[C@@H](O)[C@H]1OC[C@H](O)[C@H]1O	inactive	–
C=COCCOCCOC=C	inactive	–
COc1ccc(CCC(C)=O)cc1	inactive	–
COc1cc([C@@H]2c3cc4c(cc3[C@@H](O[C@@H]3O[C@@H]5CO[C@@H](C)O[C@H]5[C@H](O)[C@H]3O)[C@H]3COC(=O)[C@H]23)OCO4)cc(OC)c1O	inactive	–
Cc1ccc2c(c1)C(=O)OC2=O	inactive	–
Nc1c(S(=O)(=O)O)cc(Br)c2c1C(=O)c1ccccc1C2=O	inactive	–
COCCOC(=O)c1ccccc1C(=O)OCCOC	inactive	–
CCCSc1ccc2nc(NC(=O)OC)[nH]c2c1	inactive	–
CCCCC(CC)COC(=O)c1ccc(O)cc1 (stereo not given)	inactive	–
Cc1ccc(S(=O)(=O)Oc2ccc(N=Nc3ccc(-c4ccc(N=Nc5c(O)ccc6cc(S(=O)(=O)O)cc(S(=O)(=O)O)c56)c(C)c4)cc3C)cc2)cc1	inactive	–
CCCCCCC(C)Nc1ccc(Nc2ccccc2)cc1 (stereo not given)	inactive	–
C[Si](C)(C)O[Si](C)(C)C	inactive	–

Structure (SMILES)	outcome	AC50
CCCCOCC	inactive	–
CCOC(=O)c1ccc(N)cc1	inactive	–
C1CCOC1	inactive	–
CCCC[O][Al]([O]CCCC)[O]CCCC	inactive	–
CCC(C)S (stereo not given)	inactive	–
O=[N+]([O-])c1cccc(Cl)c1	inactive	–
COc1ccc(CCN2CCC(Nc3nc4ccccc4n3Cc3ccc(F)cc3)CC2)cc1	inactive	–
CCCCCCCCCCCCCC(=O)OCC(O)CO (stereo not given)	inactive	–
CCCCOC(=O)CCCCCCCC(=O)OCCCC	inactive	–
Nc1c(Cl)cc(Cl)cc1[N+](=O)[O-]	inactive	–
C=CCCC(=O)/C=C/C1C(C)=CCCC1(C)C (stereo not given)	inactive	–
C=CC(C)C#N (stereo not given)	inactive	–
C=C(C)[C@H]1CC=C(C)C(=O)C1	inactive	–
C=C(CC(=O)O)C(=O)O	inactive	–
COC(CC(C)CCCC(C)(C)O)OC (stereo not given)	inactive	–
CCCCCCCCCCCC(=O)OCC(O)CO (stereo not given)	inactive	–
FC(F)(F)COCC(F)(F)F	inactive	–
CC(C)(C)C1=CC(=O)C(C(C)(C)C)=CC1=O	inactive	–
Cc1ccc(OC(=O)c2ccccc2O)cc1	inactive	–
O=[N+]([O-])c1ccc(O)cc1C(F)(F)F	inactive	–
